Test results from the supplement of paper PMC10849652.
Targets with a hit are over-represented here; the source holds about 8,800 in all. About 0.5% of all pairs of compound and target were hits. Unmarked numbers belong to inactive results.

What was measured:
Assay in all cases: log2 fold change, soluble protein after heating vs DMSO (PISA); higher = thermal stabilisation; K562 lysate, 10 uM; active = over 0.2 and 3.5 SD of the protein, either way, in both replicates (recomputed)
nilotinib = compound: Cc1cn(-c2cc(NC(=O)c3ccc(C)c(Nc4nccc(-c5cccnc5)n4)c3)cc(C(F)(F)F)c2)cn1 [nilotinib]
Procedure, shortened: (§1)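 A 30 min treatment with 10 μM compound was applied to crude K562 extract at 1 mg/mL protein in PBS pH 7.4 with 1 mM MgCl2. Heating for 3 min spanned 48°C-58°C, after which aliquots were pooled, adjusted to 0.5% NP-40 at 4°C and spun at 21,000xg for 90 min. TMTpro 16plex LC-MS/MS of the supernatant, with channel sums equalised, gave values recorded as log-two fold change in thermal stability against solvent controls, from duplicates.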

[1] = compound: Cc1nc(Nc2n[nH]c3c2CN(C(=O)N[C@H](CN(C)C)c2ccccc2)C3(C)C)c2sccc2n1
Procedure, shortened: as §1

dasatinib = compound: Cc1nc(Nc2ncc(C(=O)Nc3c(C)cccc3Cl)s2)cc(N2CCN(CCO)CC2)n1 [dasatinib]
Procedure, shortened: as §1

[2] = compound: Cc1ncc(-c2ccnc(Nc3ccc(S(C)(=O)=O)cc3)n2)n1C(C)C
Procedure, shortened: as §1

[3] = compound: Cn1cc(-c2ccc3c(c2)CCN3C(=O)Cc2cccc(C(F)(F)F)c2)c2c(N)ncnc21
Procedure, shortened: as §1

quisinostat = compound: Cn1cc(CNCC2CCN(c3ncc(C(=O)NO)cn3)CC2)c2ccccc21 [quisinostat]
Procedure, shortened: as §1

tipifarnib = compound: Cn1cncc1[C@@](N)(c1ccc(Cl)cc1)c1ccc2c(c1)c(-c1cccc(Cl)c1)cc(=O)n2C [tipifarnib]
Procedure, shortened: as §1

[4] = compound: NC(=O)Nc1cc(-c2cccc(F)c2)sc1C(=O)N[C@H]1CCCNC1
Procedure, shortened: as §1

[5] = compound: NC(=O)c1cnc(N[C@@H]2CCCC[C@@H]2N)nc1Nc1cccc(-n2nccn2)c1
Procedure, shortened: as §1

[6] = compound: NC1(c2ccc(-c3nc4ccn5c(=O)[nH]nc5c4cc3-c3ccccc3)cc2)CCC1
Procedure, shortened: as §1

Sequence of UniProt O43502 (O43502 whole entry, looked up): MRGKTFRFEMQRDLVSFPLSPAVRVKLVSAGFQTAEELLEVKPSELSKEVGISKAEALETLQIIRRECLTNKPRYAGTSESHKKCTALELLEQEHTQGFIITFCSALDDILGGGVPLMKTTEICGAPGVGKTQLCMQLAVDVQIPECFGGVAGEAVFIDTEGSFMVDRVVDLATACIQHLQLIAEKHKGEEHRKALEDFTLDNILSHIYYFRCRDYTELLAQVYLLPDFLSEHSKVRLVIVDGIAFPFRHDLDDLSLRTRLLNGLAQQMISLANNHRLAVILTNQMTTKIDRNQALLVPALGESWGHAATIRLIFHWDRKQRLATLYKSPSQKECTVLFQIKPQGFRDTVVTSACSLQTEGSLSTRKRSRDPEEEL
Sequence of UniProt Q9Y225 (Q9Y225 whole entry, looked up): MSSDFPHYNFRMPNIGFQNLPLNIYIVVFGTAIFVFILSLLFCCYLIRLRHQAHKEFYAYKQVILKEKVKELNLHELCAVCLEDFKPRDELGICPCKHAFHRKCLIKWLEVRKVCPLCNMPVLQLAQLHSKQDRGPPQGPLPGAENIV
Sequence of UniProt Q15283 (Q15283 whole entry, looked up): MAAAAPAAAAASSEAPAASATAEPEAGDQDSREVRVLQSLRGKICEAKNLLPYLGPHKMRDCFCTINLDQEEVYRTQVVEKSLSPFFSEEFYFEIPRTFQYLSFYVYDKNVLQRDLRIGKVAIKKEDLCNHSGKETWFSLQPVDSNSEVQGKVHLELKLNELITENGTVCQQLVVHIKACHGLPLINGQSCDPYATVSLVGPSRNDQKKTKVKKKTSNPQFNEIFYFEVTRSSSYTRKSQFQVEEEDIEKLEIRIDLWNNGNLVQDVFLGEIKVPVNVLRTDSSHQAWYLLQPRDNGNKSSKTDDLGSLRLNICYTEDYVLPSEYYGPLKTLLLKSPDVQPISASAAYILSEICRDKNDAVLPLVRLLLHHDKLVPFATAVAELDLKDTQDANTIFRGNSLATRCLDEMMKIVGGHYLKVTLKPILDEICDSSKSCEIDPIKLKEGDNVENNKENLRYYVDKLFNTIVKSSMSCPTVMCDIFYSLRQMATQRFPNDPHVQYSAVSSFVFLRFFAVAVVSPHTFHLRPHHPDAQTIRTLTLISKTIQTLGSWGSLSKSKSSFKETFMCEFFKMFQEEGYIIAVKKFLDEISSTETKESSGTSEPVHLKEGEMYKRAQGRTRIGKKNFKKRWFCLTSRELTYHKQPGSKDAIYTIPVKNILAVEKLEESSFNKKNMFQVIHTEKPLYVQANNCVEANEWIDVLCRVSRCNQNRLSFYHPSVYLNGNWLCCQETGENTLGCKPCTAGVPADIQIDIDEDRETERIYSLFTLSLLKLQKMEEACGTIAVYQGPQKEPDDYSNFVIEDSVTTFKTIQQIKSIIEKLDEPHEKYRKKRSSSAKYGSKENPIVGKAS
Sequence of UniProt Q53S08 (Q53S08 whole entry, looked up): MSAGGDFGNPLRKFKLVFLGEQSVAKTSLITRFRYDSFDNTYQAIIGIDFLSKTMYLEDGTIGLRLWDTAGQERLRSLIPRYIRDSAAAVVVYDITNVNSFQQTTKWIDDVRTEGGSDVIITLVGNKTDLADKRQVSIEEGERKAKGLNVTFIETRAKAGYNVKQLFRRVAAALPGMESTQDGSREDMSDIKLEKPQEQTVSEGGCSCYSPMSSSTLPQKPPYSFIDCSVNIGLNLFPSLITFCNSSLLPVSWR
Sequence of UniProt Q9Y6D0 (Q9Y6D0 whole entry, looked up): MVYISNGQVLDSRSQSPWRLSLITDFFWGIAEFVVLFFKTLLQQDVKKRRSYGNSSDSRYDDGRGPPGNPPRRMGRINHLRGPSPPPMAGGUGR
Sequence of UniProt Q8IUH3 (Q8IUH3 whole entry, looked up): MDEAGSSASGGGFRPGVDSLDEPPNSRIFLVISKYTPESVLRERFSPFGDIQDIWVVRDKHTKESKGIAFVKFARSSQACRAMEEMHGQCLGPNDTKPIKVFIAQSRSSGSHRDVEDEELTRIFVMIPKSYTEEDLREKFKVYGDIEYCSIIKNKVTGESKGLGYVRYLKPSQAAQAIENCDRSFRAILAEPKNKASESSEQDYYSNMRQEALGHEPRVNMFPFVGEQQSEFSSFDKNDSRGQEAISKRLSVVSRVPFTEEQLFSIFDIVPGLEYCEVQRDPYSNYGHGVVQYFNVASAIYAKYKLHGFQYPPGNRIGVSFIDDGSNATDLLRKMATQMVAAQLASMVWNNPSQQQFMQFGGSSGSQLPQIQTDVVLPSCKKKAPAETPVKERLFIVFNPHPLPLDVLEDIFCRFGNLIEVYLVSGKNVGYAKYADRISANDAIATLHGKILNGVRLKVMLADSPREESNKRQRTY
Sequence of UniProt Q13530 (Q13530 whole entry, looked up): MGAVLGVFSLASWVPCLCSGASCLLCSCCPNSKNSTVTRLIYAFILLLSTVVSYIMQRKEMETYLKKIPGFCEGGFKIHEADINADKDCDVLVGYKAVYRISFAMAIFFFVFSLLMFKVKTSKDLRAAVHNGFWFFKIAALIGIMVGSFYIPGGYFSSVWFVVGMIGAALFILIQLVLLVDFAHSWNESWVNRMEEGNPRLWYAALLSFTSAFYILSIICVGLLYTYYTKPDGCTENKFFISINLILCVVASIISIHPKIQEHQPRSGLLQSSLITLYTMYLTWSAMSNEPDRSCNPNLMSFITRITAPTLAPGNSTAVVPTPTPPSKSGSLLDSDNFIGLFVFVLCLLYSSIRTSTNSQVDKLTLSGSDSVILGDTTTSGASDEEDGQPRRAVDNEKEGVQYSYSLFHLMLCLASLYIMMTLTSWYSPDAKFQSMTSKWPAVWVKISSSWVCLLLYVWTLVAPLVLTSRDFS
Sequence of UniProt Q13464 (Q13464 whole entry, looked up): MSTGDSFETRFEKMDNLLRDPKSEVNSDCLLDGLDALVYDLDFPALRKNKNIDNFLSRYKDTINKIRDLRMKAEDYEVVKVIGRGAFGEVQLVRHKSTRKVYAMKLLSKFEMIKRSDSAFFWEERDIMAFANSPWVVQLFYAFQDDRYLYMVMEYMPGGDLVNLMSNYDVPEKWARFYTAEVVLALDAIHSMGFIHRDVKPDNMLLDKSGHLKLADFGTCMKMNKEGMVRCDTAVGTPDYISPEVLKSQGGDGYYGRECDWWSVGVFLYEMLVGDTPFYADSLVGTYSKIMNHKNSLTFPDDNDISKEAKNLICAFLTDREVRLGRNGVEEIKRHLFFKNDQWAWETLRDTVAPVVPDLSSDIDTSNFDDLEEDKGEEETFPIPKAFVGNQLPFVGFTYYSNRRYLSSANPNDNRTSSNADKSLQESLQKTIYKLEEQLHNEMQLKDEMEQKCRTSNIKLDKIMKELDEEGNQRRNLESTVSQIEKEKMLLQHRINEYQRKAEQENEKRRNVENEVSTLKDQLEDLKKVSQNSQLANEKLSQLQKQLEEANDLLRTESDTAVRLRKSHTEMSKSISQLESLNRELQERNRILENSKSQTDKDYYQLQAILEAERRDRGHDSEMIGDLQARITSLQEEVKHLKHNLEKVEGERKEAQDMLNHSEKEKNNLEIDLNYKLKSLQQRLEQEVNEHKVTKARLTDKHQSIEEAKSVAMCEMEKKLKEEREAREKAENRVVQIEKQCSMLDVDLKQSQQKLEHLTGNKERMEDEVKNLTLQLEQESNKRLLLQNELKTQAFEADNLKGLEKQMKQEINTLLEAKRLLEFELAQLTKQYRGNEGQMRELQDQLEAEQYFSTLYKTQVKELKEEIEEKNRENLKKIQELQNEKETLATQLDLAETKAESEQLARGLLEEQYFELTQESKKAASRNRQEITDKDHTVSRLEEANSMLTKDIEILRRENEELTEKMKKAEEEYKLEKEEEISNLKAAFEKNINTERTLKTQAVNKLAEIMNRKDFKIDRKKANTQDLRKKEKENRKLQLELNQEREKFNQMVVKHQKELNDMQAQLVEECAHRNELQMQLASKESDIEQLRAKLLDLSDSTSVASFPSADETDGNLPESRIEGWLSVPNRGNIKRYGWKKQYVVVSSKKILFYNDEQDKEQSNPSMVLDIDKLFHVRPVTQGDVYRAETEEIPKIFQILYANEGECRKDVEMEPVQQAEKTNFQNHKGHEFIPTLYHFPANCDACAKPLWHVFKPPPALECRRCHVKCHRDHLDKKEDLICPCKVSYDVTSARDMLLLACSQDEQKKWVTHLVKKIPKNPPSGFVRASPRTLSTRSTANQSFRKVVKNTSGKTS
Sequence of UniProt Q6PCD5 (Q6PCD5 whole entry, looked up): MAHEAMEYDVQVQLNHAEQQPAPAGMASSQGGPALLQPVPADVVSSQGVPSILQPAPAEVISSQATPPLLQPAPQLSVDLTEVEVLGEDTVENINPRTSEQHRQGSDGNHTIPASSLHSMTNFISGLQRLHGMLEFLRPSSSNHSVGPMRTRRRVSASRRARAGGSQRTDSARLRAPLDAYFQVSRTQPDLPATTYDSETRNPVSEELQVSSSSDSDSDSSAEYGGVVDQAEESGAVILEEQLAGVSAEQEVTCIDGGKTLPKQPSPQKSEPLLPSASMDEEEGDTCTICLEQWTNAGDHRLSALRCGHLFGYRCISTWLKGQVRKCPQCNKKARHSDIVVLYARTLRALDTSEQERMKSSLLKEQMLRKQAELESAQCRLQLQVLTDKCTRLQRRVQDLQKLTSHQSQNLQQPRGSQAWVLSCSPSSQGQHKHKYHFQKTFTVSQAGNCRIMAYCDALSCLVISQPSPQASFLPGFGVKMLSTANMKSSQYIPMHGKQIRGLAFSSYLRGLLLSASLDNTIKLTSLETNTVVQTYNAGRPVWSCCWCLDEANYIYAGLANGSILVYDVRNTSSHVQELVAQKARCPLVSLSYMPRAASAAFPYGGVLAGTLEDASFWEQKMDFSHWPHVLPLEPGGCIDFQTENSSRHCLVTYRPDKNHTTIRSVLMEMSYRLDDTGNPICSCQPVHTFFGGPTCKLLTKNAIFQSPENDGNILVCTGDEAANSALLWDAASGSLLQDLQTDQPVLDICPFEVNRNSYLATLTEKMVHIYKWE
Sequence of UniProt Q9BUV8 (Q9BUV8 whole entry, looked up): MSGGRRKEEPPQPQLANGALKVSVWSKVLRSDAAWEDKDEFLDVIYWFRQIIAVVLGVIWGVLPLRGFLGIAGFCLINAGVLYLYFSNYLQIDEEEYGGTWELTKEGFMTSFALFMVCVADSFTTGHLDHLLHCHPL

Target	log2 fold change (nilotinib)	log2 fold change [1]	log2 fold change (dasatinib)	log2 fold change [2]	log2 fold change [3]	log2 fold change (quisinostat)	log2 fold change (tipifarnib)	log2 fold change [4]	log2 fold change [5]	log2 fold change [6]
RELN (UniProt P78509)	-0.086	-0.039	-0.005	-0.047	0.002	-0.005	-0.032	0.042	-0.101	0.013
RXRB isoform 3 (UniProt P28702)	0.01	-0.038	-0.018	0.001	0.095	-0.038	-0.052	0.032	-0.031	-0.199
RAPGEF2, A0A2R8YGD3	-0.032	0.027	0.052	-0.036	0.008	-0.018	-0.017	0.054	-0.02	0.024
SERINC3 (UniProt Q13530)	0.022	0.023	0.026	-0.006	0.009	-0.131	-0.036	0.04	0.008	-0.083
RNF213, A0A0A0MTC1	0.015	-0.016	-0.027	-0.019	0.035	-0.033	0.001	0.071	0.015	-0.016
RAD51C (UniProt O43502)	0.013	0.021	-0.014	0.009	-0.019	0.036	0.03	0.051	0.042	-0.021
RPLP0P6 (UniProt Q8NHW5)	0.01	-0.027	0.018	0.001	0.026	-0.049	-0.02	0.002	0.005	-0.016
RBM5 (UniProt P52756)	0.146	-0.085	0.073	0.028	-0.003	0.027	-0.015	0.009	0.114	0.185
RTN4IP1 (UniProt Q8WWV3)	-0.056	-0.34 (active)	-0.046	-0.259	0.028	-0.033	0.245	-0.055	-0.012	0.148
RASA2 (UniProt Q15283)	-0.049	-0.037	-0.015	0.063	0	-0.071	0.018	-0.011	0.042	-0.031
RXRA (UniProt P19793)	0.164	-0.053	-0.112	0.119	-0.024	-0.028	0.011	0.027	0.024	-0.014
RPS29 (UniProt P62273)	0.117	0.072	0.22	0.061	0.112	0.361	0.094	-0.116	-0.024	-0.068
RHBDD1 (UniProt Q8TEB9)									0.103	
RYR1 (UniProt P21817)			-0.032		-0.061	-0.392 (active)		0.046	0.029	0.003
RBM45 (UniProt Q8IUH3)	0.051	-0.077		0.143		-0.145	-0.012	-0.025	0.061	
RAPGEF4 (UniProt Q8WZA2)			-0.092		-0.061	-0.491		0.16	0.064	-0.192
RETSAT (UniProt Q6NUM9)			-0.1		-0.058	-0.485 (active)		0.152	-0.005	-0.051
SEC16A isoform 3 (UniProt O15027)			-0.026		-0.039					
RALGAPB isoform 3 (UniProt Q86X10)			0.052		-0.034					
RBM4 isoform 3 (UniProt Q9BWF3)						-0.094		0.06		
RNF24 isoform 2 (UniProt Q9Y225)	0.105	-0.028		0.123		-0.139	0.034	-0.075		0.051
RAB6D (UniProt Q53S08)	-0.028	-0.019	-0.004	0.111	-0.008	-0.056	-0.162	-0.006	-0.013	-0.064
RUFY2 isoform 1 (UniProt Q8WXA3)	-0.006	0.02		0.119		0.047	0.177	0.007		

Target	log2 fold change (nilotinib)	log2 fold change [1]	log2 fold change (dasatinib)	log2 fold change [2]	log2 fold change [3]	log2 fold change (quisinostat)	log2 fold change (tipifarnib)	log2 fold change [4]	log2 fold change [5]	log2 fold change [6]
ROCK1 (UniProt Q13464)	-0.013	-0.001	-0.004	0.006	0.011	-0.01	0.001		0.009	0.013
SERAC1 (UniProt Q96JX3)	0.085	-0.133	-0.152	-0.029	0.052		0.033			-0.023
RETREG2 (UniProt Q8NC44)	0.363 (active)	-0.135		0.055		-0.084	-0.076	-0.016	-0.012	-0.022
RNF17 (UniProt Q9BXT8)			-0.055		0.061	0.142		0.054	0.046	0.043
RLIM (UniProt Q9NVW2)						-0.748 (active)		0.233		
RBBP7 (UniProt C9J7L0)	-0.133	0.046		0.222			0.039			
RNF2 (UniProt Q99496)	0.026	-0.047	-0.07	0.027	-0.025	0.154	-0.124	-0.015		-0.05
RFWD3 (UniProt Q6PCD5)	0.042	-0.066	0.027	-0.082	0.004	-0.041	-0.037	0.003		-0.053
RFNG (UniProt Q9Y644)	0.184	0.054		-0.078			-0.048			
SEMA4G isoform 2 (UniProt Q9NTN9)			0.006		0.235	0.074		0.085		0.077
ROBO2 isoform 3 (UniProt Q9HCK4)						0.052		0.009	0.043	0.005
RNF170 (UniProt Q96K19)	-0.04	0	-0.008	0.043	-0.028		-0.3		-0.07	0.073
RNASEH2B, A0A1B0GUE7	-0.01	0.037		0.211			0.067		0.035	
SELENOK (UniProt Q9Y6D0)	-0.009	-0.032	0.082	0.064	-0.032		-0.077		0.001	
RAB5IF isoform 5 (UniProt Q9BUV8)	-0.033	-0.033	-0.108	-0.003	0.06		-0.189		0.026	-0.096
SEH1L isoform 1 (UniProt Q96EE3)	-0.009	-0.019	0.032	0.006	0.007	-0.008	-0.008	0	0.003	-0.028
RAD54L (UniProt Q92698)	-0.004	0.078	-0.212	0.037	-0.054		0.007		0.015	-0.073
RMI2 (UniProt Q96E14)			-0.049		-0.044	-0.051		0.021		0.082
SAMD4A (UniProt Q9UPU9)			-0.228		-0.005	-0.069		0.058	-0.023	0.012
RBM22 (UniProt Q9NW64)	-0.045	0.024	-0.072	-0.006	0.057	-0.022	-0.036	-0.027	0.01	0.033
RTTN (UniProt Q86VV8)	-0.102	0.14	-0.086	-0.003	-0.161		-0.069		-0.282	0.216
RECQL4 (UniProt O94761)	0.051	0.102	-0.007	-0.063	-0.019	-0.094	0.024	0.023		0.017
S100A6 (UniProt P06703)			0.774 (active)		-0.063	0.001		-0.078	-0.063	0.026
